We go through 29 compounds from PubChem BioAssay (NCATS).

Each structure is given as a SMILES string. Inconclusive results are not listed. Entries that show only a call come without a potency. The source made the active and inactive calls. The call rests on the fitted dose curve; in most records, active means well fitted curve in the direction sought with a large enough effect; inconclusive means small, poorly fitted or top-dose-only effect, or another doubt; inactive means no such curve, though single readings can be large; an effect the other way counts as inactive or inconclusive.

The test system of assay [1] is Zika virus NS2B-NS3 protease (linked construct). Briefly: Primary screen NINDS Rhodamine qHTS for Zika virus inhibitors (AID 1347160). Further: nearly all actives have a fitted effect of over 55% in size. Further: potency means the concentration at half of the fitted maximal effect. The method in brief: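 Each compound, titrated, sat 15 min with 25 nM linked protease before 1.5 microM Rhodamine110 substrate went in. Fluorescence gain over the next 15 min, in pH 8.0 Tris with Tween 20, gave Hill-fitted curves.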
Background: Quantitative high-throughput screening tests each substance at several concentrations.

Assay [2] relates to Zika virus NS2B-NS3 protease (unlinked complex). Briefly: Primary screen GU Rhodamine qHTS for Zika virus inhibitors: Unlinked NS2B-NS3 protease assay (AID 1347159). Further: nearly all actives have a fitted effect of over 60% in size. Further: potency means the concentration at half of the fitted maximal effect. The gist of the method:
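In dose–response format, inhibition of unlinked protease (25 nM) was measured with 1.5 microM bis-peptide Rhodamine110 substrate. Aprotinin served as the intraplate control.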

A short description of assay [3]: Tertiary RLuc qRT-PCR qHTS assay for Zika virus inhibitors (AID 1347169). Further: nearly all actives have a fitted effect of over 55% in size. Further: potency means the concentration at half of the fitted maximal effect. The method in brief:
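Orthogonal cell-based infection assay using recombinant ZIKV-RLuc (Cambodian) in Vero cells; compound added prior to virus at MOI 1-2. Incubation lasts 48-72 hrs at 37 degrees C before live-cell Renilla substrate is added and luminescence measured.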
In general terms: In qPCR the cycle at which signal appears reflects the starting amount.

Assay [4] is described as follows: Confirmatory screen NINDS Rhodamine qHTS for Zika virus inhibitors (AID 1347161).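 Further: purified Zika NS2B-NS3 protease with linked NS2B cofactor domain and Rhodamine110 peptide substrate; series mostly up to about 110 µM; nearly all actives have a fitted effect of over 60% in size.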 The method in brief:
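Rhodamine110-peptide cleavage (1.5 µM substrate) by 25 nM linked NS2B-NS3 enzyme at pH 8.0 (Tris, Tween 20), after 15 min RT preincubation with compounds; 15-min fluorescence change normalized to controls and Hill-fitted.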

The test system of assay [5] is Zika virus NS2B-NS3 protease (linked construct). The experiment in a line: 384 well plate NINDS Rhodamine confirmatory qHTS for Zika virus inhibitors (AID 1347164). Further: top concentration of the series differs between compounds; nearly all actives have a fitted effect of over 65% in size. The gist of the method:
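Compounds are incubated about 15 minutes with linked protease (5, 30 or 60 nM final). Rhodamine 110-tagged Ac-LKRR substrate (10 microM final) is added and fluorescence measured after 25 minutes.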

A short description of assay [6]: Vero cells viability qHTS for Zika virus inhibitors (AID 1347167). The method in brief:
(§1)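 To flag cytotoxic protease inhibitors, viability is measured by ATP-dependent luminescence (CellTiter Glo) after cells attached overnight receive compound for 24 to 48 hours in DMEM with 4% FBS.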

Assay [7] can be described thus: HepG2 cells viability qHTS for Zika virus inhibitors (AID 1347168). The gist of the method: as §1

Regarding `CCc1cccc(CC)c1NC(=O)c1nn(C)c2c1CCc1cnc(Nc3ccc(C(=O)NC4CCN(C)CC4)cc3OC(F)(F)F)nc1-2`, the Potency result in assay [1] is “inactive”.
As for `COc1ccc(/C=C/C(=O)O[C@@H]2[C@@H](O)[C@@H](O)[C@H](O[C@@H]3C=C(CO)[C@H]4[C@H](O[C@@H]5O[C@H](CO)[C@@H](O)[C@H](O)[C@H]5O)OC=C[C@H]43)O[C@H]2C)cc1O`, the Potency entry in assay [1] was “inactive”.
Still for that read-out and setting: with `CCN1CCN(Cc2ccc(NC(=O)c3ccc(C)c(NC(=O)c4cncc(-c5cccs5)c4)c3)cc2C(F)(F)F)CC1` the entry was “inactive”; with `CS(=O)(=O)N(CC(=O)NCC1CC1)c1cc(C(F)(F)F)ccc1Cl`, “inactive”.
Take `C=C1C(=O)OC2/C=C(\CO)CC/C=C(\C=O)CC(OC(=O)CC(C)C)C12` (centres undefined): the Potency entry in assay [1] is “inactive”.
Consider `O=C1NC(=O)C(c2cn3c4c(cccc24)CCC3)C1c1c[nH]c2ccccc12` (centres undefined), for which the Potency result in assay [1] is “inactive”.
With `O=[N+]([O-])c1cccc2[nH]c(CNc3nc(N4CCOCC4)nc4c3ncn4-c3ccsc3)nc12`, the Potency is 89.1 µM (active) in assay [2] and 0.117 µM (active) in assay [3]. In assay [1], the Potency entry was “inactive”.
For the compound `Nc1ncnc2c([C@@H]3N[C@H](CO)[C@@H](O)[C@H]3O)c[nH]c12`, the Potency result in assay [2], in assay [1], in assay [4] and in assay [5] was “inactive” in each case. Moreover, the compound was classed as inactive in assay [6] and in assay [7].
Regarding `CCOCc1cc(OC)c(-c2ccc(C[C@H](NC(=O)c3c(F)cccc3F)C(=O)O)cc2)c(OC)c1`, the Potency entry in assay [1] was “inactive”.
Turning to `CC12CCC(OC3OC(CO)C(O)C(OC4OC(CO)C(O)C(O)C4O)C3O)CC1=CCC1C2CCC2(C)/C(=C3/COC(=O)C3)CCC12O` (centres undefined), the Potency entry in assay [2] and in assay [1] was “inactive” in each case.
For `C=C1CC[C@@H]2[C@](C)(CO[C@@H]3O[C@H](CO)[C@@H](O)[C@H](O)[C@H]3O)[C@H](O)CC[C@@]2(C)[C@@H]1C/C=C1/C(=O)OC[C@H]1O`, the Potency result in assay [1] was “inactive”.
For `CCCCc1ccc(C(=O)Nc2cc(-c3ccc(Cl)cc3)nn2-c2ccc(Cl)cc2)cc1`, in assay [2], the Potency was 39.8 µM (active). Also, the Potency entry in assay [1] and in assay [4] was “inactive” throughout.
On to `COc1ccccc1Oc1ccc(N(Cc2cccnc2)S(=O)(=O)CC(F)(F)F)cc1`, for which the Potency result in assay [1] was “inactive”.
Regarding `O=C(NCc1ccc(F)cc1)C(=O)c1c[nH]c2ccccc12`, the Potency result in assay [2] and in assay [1] was “inactive” throughout.
For the compound `OC1CCC(Nc2ncc3nc(Nc4c(F)cc(F)cc4F)n([C@H]4CCOC4)c3n2)CC1` (some centres undefined), the Potency result in assay [2] and in assay [1] was “inactive” in each case.
In the case of `COc1ccc(CCC(=O)c2c(O)cc(O)cc2O[C@@H]2O[C@H](CO)[C@@H](O)[C@H](O)[C@H]2O)cc1`, the Potency entry in assay [1] is “inactive”.
As to `COC(=O)CCC(=O)OC[C@]1(C)CCC[C@@]2(C)C3CC[C@]4(C)C=CC3(CCC12)C4` (some centres undefined), the Potency entry in assay [2] and in assay [4] was “inactive” each time.
For `Cc1cnc(Nc2ccc(F)cc2Cl)nc1-c1c[nH]c(C(=O)NC(CO)c2cccc(Cl)c2)c1` (centres undefined), the Potency result in assay [2] and in assay [1] was “inactive” in each case.
Regarding `CC(=O)O[C@H]1[C@@H](O)[C@H](O[C@H]2[C@@H]3C=CO[C@@H](O[C@H]4O[C@@H](CO)[C@H](O)[C@@H](O)[C@@H]4O)[C@@H]3[C@@]3(CO)O[C@@H]23)O[C@@H](C)[C@@H]1OC(=O)/C=C/c1ccccc1`, the Potency entry in assay [1] is “inactive”.
`COC(=O)[C@H](O)[C@H]1C(C)(C)[C@H](OC(=O)C(C)C)[C@@]2(O)C(=O)[C@]1(C)C1CC[C@]3(C)C(CC(=O)O[C@H]3c3ccoc3)[C@]13O[C@@H]32` (some centres undefined): in assay [1], the Potency result is “inactive”.
For `O=C1OCc2cc3cccc(O[C@@H]4O[C@H](CO)[C@@H](O)[C@H](O)[C@H]4O)c3c(O)c21`, the Potency result in assay [2] and in assay [3] was “inactive” throughout. The Potency in assay [1] was 11.2 µM (active).
On to `COc1cc2ncnc(N3CCC(Oc4cnc5ccccc5n4)C3)c2cc1OC` (centres undefined), for which the Potency result in assay [1] was “inactive”.
Regarding `Cn1cc(S(=O)(=O)c2ccc(Cl)cc2)c2cccc(N3CCNCC3)c21`, the Potency result in assay [2] and in assay [1] was “inactive” in each case.
Consider `Cc1cc(=O)oc2c(C=O)c(O)ccc12`, for which, in assay [2], the Potency was 79.4 µM (active). Moreover, the Potency entry in assay [1] and in assay [3] was “inactive” in each case.
For the compound `CC/C=C/CC1=C(CCCCC(CCC(=O)O)OC(C)=O)CCC1=O` (centres undefined), the Potency entry in assay [1] is “inactive”.
For the compound `O=S(=O)(NC1CCC(c2cc(F)ccc2F)(S(=O)(=O)c2ccc(Cl)cc2)CC1)C(F)(F)F` (centres undefined), the Potency in assay [1] is 12.6 µM (active).
Regarding `C[C@@H]1O[C@@H](OC[C@H]2O[C@@H](Oc3cc(O)cc4c3C(=O)C(O)(Cc3ccc(O)cc3)O4)[C@H](O)[C@@H](O)[C@@H]2O)[C@H](O)[C@H](O)[C@H]1O` (some centres undefined), the Potency entry in assay [2] and in assay [1] was “inactive” in each case.
With `C[C@@H]1O[C@@H](OC[C@H]2O[C@@H](OC(CCCCc3ccc(O)cc3)CCc3ccc(O)cc3)[C@H](O)[C@@H](O)[C@@H]2O)[C@H](O)[C@H](O)[C@H]1O` (some centres undefined), in assay [1], the Potency result is “inactive”.
As for `CC1(C)CCCC2(C)C1CC=C1C(=O)OC(O)C12O` (centres undefined), in assay [1], the Potency entry is “inactive”.
